Source: PubChem BioAssay (NCATS)
Results filed as inconclusive are left out. Activity calls are given as the source filed them. Unless noted, calls come from the whole dose curve; as a rule, active = well fitted curve in the direction sought with a large enough effect; inconclusive = small, poorly fitted or top-dose-only effect, or another doubt; inactive = no such curve, though single readings can be large; an effect the other way counts as inactive or inconclusive.

Experiments:
[1] = target: Rap guanine nucleotide exchange factor 3 (Homo sapiens) (UniProt O95398); test: Confirmatory qHTS for agonist of cAMP-regulated guanine nucleotide exchange factor 3 (EPAC1) (AID 1645881);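 note: EPAC1 catalysed release of BODIPY-GDP from Rap1B seen as fluorescence loss; 100% = effect of cAMP agonist control; nearly all actives have a fitted effect of over 75% in size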
Rap guanine nucleotide exchange factor 3 (Homo sapiens), sequence (O95398 whole entry, looked up): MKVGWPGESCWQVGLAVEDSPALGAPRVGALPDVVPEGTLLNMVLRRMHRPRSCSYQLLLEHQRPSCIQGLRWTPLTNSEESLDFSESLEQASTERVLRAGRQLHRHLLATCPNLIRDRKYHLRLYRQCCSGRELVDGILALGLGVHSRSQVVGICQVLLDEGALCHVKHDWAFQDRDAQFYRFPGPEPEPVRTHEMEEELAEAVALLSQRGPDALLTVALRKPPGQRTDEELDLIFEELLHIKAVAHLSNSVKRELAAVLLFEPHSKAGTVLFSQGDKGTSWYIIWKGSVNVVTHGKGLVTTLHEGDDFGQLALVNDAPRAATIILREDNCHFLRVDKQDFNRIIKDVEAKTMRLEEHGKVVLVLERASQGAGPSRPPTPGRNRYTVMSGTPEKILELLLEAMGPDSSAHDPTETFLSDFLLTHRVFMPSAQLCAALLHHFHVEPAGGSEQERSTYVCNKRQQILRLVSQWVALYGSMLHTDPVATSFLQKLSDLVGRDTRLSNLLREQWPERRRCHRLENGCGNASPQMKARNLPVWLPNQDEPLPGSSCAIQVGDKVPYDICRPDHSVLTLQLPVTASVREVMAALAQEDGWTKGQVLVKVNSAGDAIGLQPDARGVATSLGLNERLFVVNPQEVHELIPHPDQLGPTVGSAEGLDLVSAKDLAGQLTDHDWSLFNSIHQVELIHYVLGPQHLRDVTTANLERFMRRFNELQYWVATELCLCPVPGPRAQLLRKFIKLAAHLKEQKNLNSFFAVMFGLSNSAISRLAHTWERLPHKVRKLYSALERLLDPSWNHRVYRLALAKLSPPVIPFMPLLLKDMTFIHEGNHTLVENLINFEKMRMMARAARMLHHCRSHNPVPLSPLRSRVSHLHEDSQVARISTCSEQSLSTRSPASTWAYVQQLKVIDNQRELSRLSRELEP

[2] = target: Rap guanine nucleotide exchange factor 4 (Homo sapiens) (UniProt Q8WZA2); test: Confirmatory qHTS for agonist of cAMP-regulated guanine nucleotide exchange factor 4 (EPAC2) (AID 1645884);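 note: nucleotide exchange releases bodipy-GDP from Rap1 and this lowers its fluorescence; % is set by controls: 0 for no effect and ±100 for the full control effect; nearly all actives have a fitted effect of over 65% in size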
Rap guanine nucleotide exchange factor 4 (Homo sapiens), sequence (Q8WZA2 whole entry, looked up): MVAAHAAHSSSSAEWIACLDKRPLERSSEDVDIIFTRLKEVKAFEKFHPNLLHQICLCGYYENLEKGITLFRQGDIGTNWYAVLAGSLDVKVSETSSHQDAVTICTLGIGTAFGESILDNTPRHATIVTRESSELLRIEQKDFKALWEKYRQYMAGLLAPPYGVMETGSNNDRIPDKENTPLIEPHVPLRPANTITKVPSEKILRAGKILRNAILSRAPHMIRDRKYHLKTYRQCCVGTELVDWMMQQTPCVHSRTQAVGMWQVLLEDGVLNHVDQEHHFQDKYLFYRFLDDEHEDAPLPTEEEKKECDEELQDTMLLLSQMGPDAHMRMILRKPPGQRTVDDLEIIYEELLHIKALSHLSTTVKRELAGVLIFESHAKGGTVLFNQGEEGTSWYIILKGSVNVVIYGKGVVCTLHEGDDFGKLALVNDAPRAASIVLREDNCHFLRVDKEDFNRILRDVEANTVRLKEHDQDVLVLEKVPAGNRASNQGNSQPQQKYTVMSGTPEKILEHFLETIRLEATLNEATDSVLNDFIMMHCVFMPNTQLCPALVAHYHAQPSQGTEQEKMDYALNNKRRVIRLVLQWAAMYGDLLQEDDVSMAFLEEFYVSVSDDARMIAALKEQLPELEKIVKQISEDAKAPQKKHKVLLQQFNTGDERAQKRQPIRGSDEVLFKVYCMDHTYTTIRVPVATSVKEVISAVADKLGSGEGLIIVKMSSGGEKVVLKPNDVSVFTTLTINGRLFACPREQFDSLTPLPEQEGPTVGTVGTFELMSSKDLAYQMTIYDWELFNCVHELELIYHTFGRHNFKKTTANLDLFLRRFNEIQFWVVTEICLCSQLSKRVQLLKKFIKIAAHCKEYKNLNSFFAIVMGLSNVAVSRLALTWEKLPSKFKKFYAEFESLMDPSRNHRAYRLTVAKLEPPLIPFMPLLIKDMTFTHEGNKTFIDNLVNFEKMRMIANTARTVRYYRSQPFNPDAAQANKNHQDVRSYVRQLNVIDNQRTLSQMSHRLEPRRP

[3] = target: Rap guanine nucleotide exchange factor 3 (Homo sapiens) (UniProt O95398); test: Counterscreen qHTS for antagonist of cAMP-regulated guanine nucleotide exchange factor 3 (EPAC1) (AID 1645888);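 note: fluorescence loss as bound BODIPY-GDP is released from Rap1B; % of control where 0% means no effect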
Outline: (§1)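 Rap1B-BODIPY-GDP 250 nM + GDP 50 uM; cpds 7-pt, final 9.74 nM–152 uM (activator mode) or from 7.32 nM upwards (inhibitor mode); RT; FI 480/540 nm at 5 and 30 min, then ± cAMP, reread.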

[4] = target: Rap guanine nucleotide exchange factor 3 (Homo sapiens) (UniProt O95398); test: Counterscreen qHTS for agonist of cAMP-regulated guanine nucleotide exchange factor 3 (EPAC1) (AID 1645889); note: % of control where 0% means no effect; nearly all actives have a fitted effect of over 40% in size
Outline: as §1

[5] = target: Mitogen-activated protein kinase 10 (Mus musculus) (UniProt Q61831); test: JNK3 AlphaScreen Assay (AID 530; active = well fitted curve in either direction with a large enough effect, not every such curve was filed as active;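 note: kinase came from lysate of stimulated human HepG2 cells; signal reports phosphorylation of biotinylated GST-cJun 1-79 at Ser73 with 10 µM ATP; series mostly up to about 57 µM; % is set by controls: 0 for no effect and ±100 for the full control effect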)
Outline: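 Room-temperature AlphaScreen kinase assay; pre-activated HepG2 lysate as JNK3 source, biotin-GST-cJun(1-79) substrate, 10 uM ATP, compound 15 min preincubation.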

[6] = target: Cytochrome P450 3A4 (Homo sapiens) (UniProt P08684); test: qHTS Assay for Inhibitors and Substrates of Cytochrome P450 3A4 (AID 884); note: series mostly up to about 57 µM; % is set by controls: 0 for no effect and ±100 for the full control effect; nearly all actives have a fitted effect of over 50% in size
Cytochrome P450 3A4 (Homo sapiens), sequence (P08684 whole entry, looked up): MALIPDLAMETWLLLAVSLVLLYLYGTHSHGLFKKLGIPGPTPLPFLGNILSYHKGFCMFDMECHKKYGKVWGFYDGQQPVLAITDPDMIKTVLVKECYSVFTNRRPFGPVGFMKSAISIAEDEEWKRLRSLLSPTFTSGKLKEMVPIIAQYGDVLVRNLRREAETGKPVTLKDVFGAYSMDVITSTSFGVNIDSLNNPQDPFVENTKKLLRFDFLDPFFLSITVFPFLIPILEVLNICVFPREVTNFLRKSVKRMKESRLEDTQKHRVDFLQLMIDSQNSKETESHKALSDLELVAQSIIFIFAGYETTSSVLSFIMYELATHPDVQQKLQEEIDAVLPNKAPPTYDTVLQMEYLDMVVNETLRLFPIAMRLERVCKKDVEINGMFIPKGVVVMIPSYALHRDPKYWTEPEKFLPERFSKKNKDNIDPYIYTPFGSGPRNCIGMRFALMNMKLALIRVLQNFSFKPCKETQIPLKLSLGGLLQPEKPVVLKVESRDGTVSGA
Outline: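 20 nM human CYP3A4 with 25 uM Luciferin-PPXE (at KM) in 200 mM KPO4, preincubated 10 min with compound; NADPH regeneration started a 60 min RT reaction. Luciferin detected by luminescence, normalized to 57 uM ketoconazole as full inhibition.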

Oc1ccc(-c2cn3c(n2)SCC3)cc1O
inactive: Potency [1] | Potency [2] | Potency [3] | Potency [4]

COc1ccc(-c2ccc(C(=O)NCC3CC3)c3occc23)c(C)c1
inactive: Potency [1] | Potency [2] | Potency [3] | Potency [4]

Cc1ccc(C(=O)NNC(=O)c2ccccc2O)cc1S(=O)(=O)N1CCCCC1
inactive: Potency [1] | Potency [2] | Potency [3] | Potency [4]

COc1ccccc1N(C)S(=O)(=O)c1ccc(C(=O)NC2CCCCC2)cc1
inactive: Potency [1] | Potency [2] | Potency [3] | Potency [4]

CC(=O)C1=C(O)C2(C)c3c(O)c(C)c(O)c(C(C)=O)c3OC2CC1=O (stereo not drawn)
inactive: Potency [1] | activation [2] -4.59% [at 17.1 µM, percent relative to cAMP agonist control] | activity change, negative = inhibition [3] -6.21% [at 30.8 µM] | activation [4] -4.12% [at 30.8 µM]

CC1=C(C(=O)OCc2ccccc2)C(c2ccc(C(C)(C)C)cc2)NC(=O)N1CCCCCC(=O)O (stereo not drawn)
inactive: Potency [5] | Potency [6] | Potency [1] | Potency [2] | Potency [3] | Potency [4]

COC(=O)c1sc(-c2ccc(C(C)(C)C)cc2)cc1NC(=O)CSCC(=O)O
inactive: Potency [1] | Potency [2] | Potency [3] | Potency [4]

CN(C)c1cc(Cl)c2nonc2c1N
inactive: Potency [1] | Potency [2] | Potency [3] | Potency [4]

O=C(Nc1ccccc1C(=O)Nc1nnc(C(F)(F)F)s1)c1ccccc1Cl
inactive: Potency [1] | Potency [2] | Potency [3] | Potency [4]

COc1cc2c(c(OC)c1OC)C(c1ccccc1C)CC(=O)O2 (stereo not drawn)
inactive: Potency [1] | Potency [2] | Potency [3] | Potency [4]

COc1cc(C(=O)c2ccccc2)c([N+](=O)[O-])cc1OC
inactive: Potency [1] | Potency [2] | Potency [3] | Potency [4]

CCCCN(CCCC)C1=Nc2ccccc2N/C1=C(/C#N)C(=O)OCC
inactive: Potency [1] | Potency [2] | Potency [3] | Potency [4]

O=C(COc1ccc(Cl)cc1Cl)c1ccc[nH]1
inactive: Potency [1] | activation [2] -1.61% [at 17.1 µM, percent relative to cAMP agonist control] | activation [4] 7.74% [at 30.8 µM]

CCCN(CC(=O)Nc1ccccc1C)C(=O)c1oc2ccc(OCC)cc2c1C
inactive: Potency [1] | Potency [2] | Potency [4]

CN(CC(=O)Nc1ccccc1Cl)C(=O)c1ccc(-c2cccc(C(F)(F)F)c2)o1
inactive: Potency [1] | Potency [2] | Potency [4]

Cc1ccc(C)c(-c2csc(N)c2C(=O)OC(C)C)c1
inactive: Potency [1] | activation [2] 7.03% [at 17.1 µM, percent relative to cAMP agonist control] | activation [4] 30% [at 30.8 µM]

COc1cc(C(=O)N(C)CCOc2ccccc2)ccc1OCC(=O)Nc1cccc(C(F)(F)F)c1
inactive: Potency [1] | Potency [2] | Potency [4]

CC1COc2ccccc2N1S(=O)(=O)c1ccc(Cl)cc1 (stereo not drawn)
inactive: Potency [1] | Potency [2] | Potency [4]
